Laboratory results from PubChem BioAssay (NCATS).
Several values for one entry are separate records, joined by “and”; a condition that tells them apart may be missing. Equal entries are not always repeated. Inconclusive results are not listed. Activity calls are given as the source filed them. Calls follow the shape of the dose curve; as a rule, active = well fitted curve in the direction sought with a large enough effect; inconclusive = small, poorly fitted or top-dose-only effect, or another doubt; inactive = no such curve, though single readings can be large; an effect the other way counts as inactive or inconclusive.

Experiments:
MCC-13 = assay: qHTS assay to identify novel small-molecules to repurpose for Merkel cell carcinoma treatment (AID 1296009); conditions: MCC and control cell lines, CellTiter-Glo viability, 72 h; series mostly up to 46 µM; also: nearly all actives have a fitted effect of over 60% in size
Outline: (§1)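 After compound transfer in DMSO, plates were kept 72 hr at 37 degree celsius. Luminescent ATP signal from CellTiter-Glo served as viability measure, normalized against DMSO and no-cell controls.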

MCC-26 = assay: as above; conditions: MCC and control cell lines, CellTiter-Glo viability, 72 h; series mostly up to 46 µM
Outline: as §1

MKL-1 = assay: as above; conditions: MCC and control cell lines, CellTiter-Glo viability, 72 h; series mostly up to 46 µM
Outline: as §1

MKL-2 = assay: as above; conditions: MCC and control cell lines, CellTiter-Glo viability, 72 h; series mostly up to 46 µM
Outline: as §1

NIH3T3 = assay: as above; conditions: MCC and control cell lines, CellTiter-Glo viability, 72 h; at 44.8 µM (top of the series) unless noted
Outline: as §1

UISO = assay: as above; conditions: MCC and control cell lines, CellTiter-Glo viability, 72 h; series mostly up to 46 µM
Outline: as §1

WaGa = assay: as above; conditions: MCC and control cell lines, CellTiter-Glo viability, 72 h; series mostly up to 46 µM
Outline: as §1

C33A = assay: Primary qHTS to identify gynecologic anti-cancer compounds using libraries of approved drugs and bioactive compounds (AID 1345084); conditions: Gynecologic cancer cell panel viability, ATPlite luminescence, 48 h; series mostly up to 57.5 µM; also: nearly all actives have a fitted effect of over 55% in size
Outline: (§2)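 Cytotoxicity screen measuring ATP content by luciferase luminescence. Each compound is applied at five concentrations for 48 h at 37 C with 5% CO2.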

CAOV3 = assay: as above; conditions: Gynecologic cancer cell panel viability, ATPlite luminescence, 48 h; series mostly up to 57.5 µM
Outline: as §2

CASKI = assay: as above; conditions: Gynecologic cancer cell panel viability, ATPlite luminescence, 48 h; series mostly up to 57.5 µM
Outline: as §2

Es-2 = assay: as above; conditions: Gynecologic cancer cell panel viability, ATPlite luminescence, 48 h; series mostly up to 57.5 µM
Outline: as §2

HeLa = assay: as above; conditions: Gynecologic cancer cell panel viability, ATPlite luminescence, 48 h; series mostly up to 57.5 µM
Outline: as §2

Hek293T = assay: as above; conditions: Gynecologic cancer cell panel viability, ATPlite luminescence, 48 h, control line for the selectivity index; series mostly up to 57.5 µM
Outline: as §2

JEG-3 = assay: as above; conditions: Gynecologic cancer cell panel viability, ATPlite luminescence, 48 h; series mostly up to 57.5 µM
Outline: as §2

OV90 = assay: as above; conditions: Gynecologic cancer cell panel viability, ATPlite luminescence, 48 h; series mostly up to 57.5 µM
Outline: as §2

PA-1 = assay: as above; conditions: Gynecologic cancer cell panel viability, ATPlite luminescence, 48 h; series mostly up to 57.5 µM
Outline: as §2

SKOV3 = assay: as above; conditions: Gynecologic cancer cell panel viability, ATPlite luminescence, 48 h; series mostly up to 57.5 µM
Outline: as §2

Tov-21-G = assay: as above; conditions: Gynecologic cancer cell panel viability, ATPlite luminescence, 48 h; series mostly up to 57.5 µM
Outline: as §2

Tov112D = assay: as above; conditions: Gynecologic cancer cell panel viability, ATPlite luminescence, 48 h; series mostly up to 57.5 µM
Outline: as §2

[1] = Drug repurposing screens with cells derived from glioblastoma tumor samples (AID 1345199); conditions: GBM patient neurospheres viability, ATP luminescence, 48 h; also: nearly all actives have a fitted effect of over 40% in size; also: potency is read from the fitted curve at half-maximal effect
Outline: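 Four patient lines of CD133+ GBM neurospheres were screened at several concentrations; hits were retested in those lines plus three slower-growing GBM lines, using 48-hour treatment and ATP-based viability.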

[2] = at 45.9 µM (top of the series), tumour line B
[3] = at 45.9 µM (top of the series), tumour line D
[4] = at 46 µM (top of the series), tumour line A
[5] = at 46.1 µM (top of the series), tumour line C
% is scaled to controls: 0 for no effect and ±100 for the full control effect.

C[C@]12CCC(=O)C=C1CC[C@H]1[C@@H]3CC[C@](O)(C(=O)CO)[C@@]3(C)C[C@H](O)[C@@]12F
inactive: Potency (MCC-13) | Potency (MCC-26) | Potency (MKL-1) | Potency (MKL-2) | outcome (NIH3T3) | Potency (UISO) | Potency (WaGa) | Potency (C33A) | Potency (CAOV3) | Potency (CASKI) | Potency (Es-2) | Potency (HeLa) | Potency (Hek293T) | Potency (JEG-3) | Potency (OV90) | Potency (PA-1) | Potency (SKOV3) | Potency (Tov-21-G) | Potency (Tov112D) | activity, negative = cell killing [1, 2] -5.55% and -2.43% | activity, negative = cell killing [1, 3] -21.3% and -14.3% | activity, negative = cell killing [1, 4] -18.5% and -26.2% | activity, negative = cell killing [1, 5] -25.3% and 1.15%

CC(=O)OCC(=O)[C@@]1(O)[C@H](C)C[C@H]2[C@@H]3CCC4=CC(=O)C=C[C@]4(C)[C@@]3(F)[C@@H](O)C[C@@]21C
inactive: Potency (MCC-13) | Potency (MCC-26) | Potency (MKL-1) | Potency (MKL-2) | outcome (NIH3T3) | Potency (UISO) | Potency (WaGa) | Potency (C33A) | Potency (CASKI) | Potency (Es-2) | Potency (HeLa) | Potency (Hek293T) | Potency (JEG-3) | Potency (OV90) | Potency (PA-1) | Potency (SKOV3) | Potency (Tov-21-G) | Potency (Tov112D) | activity, negative = cell killing ([1]; at 20 µM (top of the series), tumour line C) -1.02% | activity, negative = cell killing ([1]; at 21.2 µM (top of the series), tumour line B) -13.3% | activity, negative = cell killing ([1]; at 21.2 µM (top of the series), tumour line D) -10.9% | activity, negative = cell killing [1, 2] 1.42% | activity, negative = cell killing [1, 3] -14.4% | activity, negative = cell killing [1, 5] -7.18%

CC(C)(CO)[C@@H](O)C(=O)NCCCO
inactive: Potency (MCC-13) | Potency (MCC-26) | Potency (MKL-1) | Potency (MKL-2) | outcome (NIH3T3) | Potency (UISO) | Potency (WaGa) | Potency (C33A) | Potency (CAOV3) | Potency (CASKI) | Potency (Es-2) | Potency (HeLa) | Potency (Hek293T) | Potency (JEG-3) | Potency (OV90) | Potency (PA-1) | Potency (SKOV3) | Potency (Tov-21-G) | Potency (Tov112D) | activity, negative = cell killing [1, 2] -12% | activity, negative = cell killing [1, 3] -24.7% | activity, negative = cell killing [1, 5] -3.06%

CC(=O)O[C@]1(C(C)=O)CC[C@H]2[C@@H]3C[C@H](C)C4=CC(=O)CC[C@]4(C)[C@H]3CC[C@@]21C
inactive: Potency (MCC-13) | Potency (MCC-26) | Potency (MKL-1) | Potency (MKL-2) | outcome (NIH3T3) | Potency (UISO) | Potency (WaGa) | Potency (C33A) | Potency (CASKI) | Potency (Es-2) | Potency (HeLa) | Potency (Hek293T) | Potency (JEG-3) | Potency (OV90) | Potency (PA-1) | Potency (SKOV3) | Potency (Tov-21-G) | Potency (Tov112D) | activity, negative = cell killing [1, 5] -19.7%
active: Potency ([1]; tumour line A) 17.8 µM

COC(=O)[C@@H]1CC2=CC(=O)CC[C@]2(C)[C@@]23O[C@@H]2C[C@@]2(C)[C@@H](CC[C@@]24CCC(=O)O4)[C@H]13
inactive: Potency (MCC-13) | Potency (MCC-26) | Potency (MKL-1) | Potency (MKL-2) | outcome (NIH3T3) | Potency (UISO) | Potency (WaGa) | Potency (C33A) | Potency (CAOV3) | Potency (CASKI) | Potency (Es-2) | Potency (HeLa) | Potency (Hek293T) | Potency (JEG-3) | Potency (OV90) | Potency (PA-1) | Potency (SKOV3) | Potency (Tov-21-G) | Potency (Tov112D) | activity, negative = cell killing [1, 2] -3.02% | activity, negative = cell killing [1, 3] -20% | activity, negative = cell killing [1, 4] -25% | activity, negative = cell killing [1, 5] -18.4%
